This note sets out measurements from PubChem BioAssay (EPA / NIEHS).

Molecules are shown by their SMILES. Results filed as inconclusive are left out. The source made the active and inactive calls. The calls were made as follows: active = hit-call score of the fitted dose curve at least 0.9, where 1 is the maximum; inconclusive = response in the unintended direction; inactive = score below 0.9.

Sequence of zebrafish Thyroid Hormone Receptor alpha (TRa), thraa (gene 30670) (Q98867 whole entry, looked up, the tested form may be a part): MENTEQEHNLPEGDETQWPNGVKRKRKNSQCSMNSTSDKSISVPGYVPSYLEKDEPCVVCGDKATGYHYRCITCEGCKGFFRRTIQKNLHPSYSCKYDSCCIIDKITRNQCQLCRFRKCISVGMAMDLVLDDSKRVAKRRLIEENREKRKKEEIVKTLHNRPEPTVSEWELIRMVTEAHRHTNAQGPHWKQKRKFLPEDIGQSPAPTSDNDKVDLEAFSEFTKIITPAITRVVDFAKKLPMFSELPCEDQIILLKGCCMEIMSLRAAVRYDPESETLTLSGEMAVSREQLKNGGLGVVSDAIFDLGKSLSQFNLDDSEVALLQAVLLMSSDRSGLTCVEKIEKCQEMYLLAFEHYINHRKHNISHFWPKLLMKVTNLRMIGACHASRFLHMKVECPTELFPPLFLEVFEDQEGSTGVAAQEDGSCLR

System in the first assay: not listed separately
Briefly: ATG_M_06_XSP1: Attagene TRANS-FACTORIAL Multi-Species (XSP1) HepG2 Assay for M06 Transcription Factor (Internal Marker) (AID 2283790). In outline:
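Transfected HepG2 multi-reporter system treated 24 h in the presence of 3 nM 6-alpha-fluorotestosterone. The M06 internal marker transcript was quantified by RT-PCR with capillary electrophoresis as a background control, and gain of signal was scored versus DMSO.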
Turning to `Cc1oc(-c2ccccc2)nc1CCOc1ccc(C[C@H](Nc2ccccc2C(=O)c2ccccc2)C(=O)O)cc1`, the outcome was inactive.
The same measure, in the same setting: to `CC[C@H](c1ccc(O)cc1)[C@@H](CC)c1ccc(O)cc1` belongs “inactive”; to `CCC(C)(C)C1CCC(O)CC1` (configuration not stated), “inactive”.

System in another assay: not listed separately
Briefly: ATG_M_61_XSP1: Attagene TRANS-FACTORIAL Multi-Species (XSP1) HepG2 Assay for M61 Transcription Factor (Internal Marker) (AID 2283797). A digest of the protocol: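 HepG2 cells transiently transfected with multiplexed GAL4-driven reporter units, dosed 24 h with 3 nM 6-alpha-fluorotestosterone present. Reporter mRNA quantified by RT-PCR, 6-FAM labelling, HpaI digestion and capillary electrophoresis; internal-marker background control, gain of signal versus DMSO.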
For `Cc1oc(-c2ccccc2)nc1CCOc1ccc(C[C@H](Nc2ccccc2C(=O)c2ccccc2)C(=O)O)cc1`, the result was inactive.
On the same count and under the same terms, next, `CC[C@H](c1ccc(O)cc1)[C@@H](CC)c1ccc(O)cc1`: “inactive”; `CCC(C)(C)C1CCC(O)CC1` (configuration not stated): “inactive”.

System in another assay: not listed separately
In words: ATG_M_32_XSP1: Attagene TRANS-FACTORIAL Multi-Species (XSP1) HepG2 Assay for M32 Transcription Factor (Internal Marker) (AID 2283799). A digest of the protocol: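 HepG2 cells transiently transfected with multi-species TRANS reporter units, dosed 24 h with 3 nM 6-alpha-fluorotestosterone present. Internal-marker reporter mRNA quantified by RT-PCR and capillary electrophoresis; positive-direction fit versus DMSO.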
Take `Cc1oc(-c2ccccc2)nc1CCOc1ccc(C[C@H](Nc2ccccc2C(=O)c2ccccc2)C(=O)O)cc1`: the compound was called inactive.
In the case of `CC[C@H](c1ccc(O)cc1)[C@@H](CC)c1ccc(O)cc1`, the compound was classed as inactive.
Regarding `CCC(C)(C)C1CCC(O)CC1` (configuration not stated), the call was inactive.

The next assay addresses zebrafish Thyroid Hormone Receptor alpha (TRa), thraa (gene 30670) (UniProt Q98867). In words: ATG_zfTRa_XSP1: Attagene TRANS-FACTORIAL Multi-Species (XSP1) HepG2 Assay for zebrafish Thyroid Hormone Receptor alpha (TRa) (AID 2283807). A digest of the protocol: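 HepG2 cells transiently transfected with GAL4-UAS reporter units including a zebrafish TRa–Gal4 chimera, dosed 24 h with 3 nM 6-alpha-fluorotestosterone present. Reporter mRNA quantified by RT-PCR and capillary electrophoresis; gain versus DMSO.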
For `Cc1oc(-c2ccccc2)nc1CCOc1ccc(C[C@H](Nc2ccccc2C(=O)c2ccccc2)C(=O)O)cc1`, the outcome was inactive.
The same measure, in the same setting: to `CC[C@H](c1ccc(O)cc1)[C@@H](CC)c1ccc(O)cc1` belongs “inactive”.
On the same count and under the same terms, to `CCC(C)(C)C1CCC(O)CC1` (configuration not stated) belongs “inactive”.
